Assay outcomes (PubChem)
Rows were chosen to be rich in hits. Some 3.7% of all compounds tested hit in one or more screens of this group.
Anthrax LF inh2 – anthrax lethal factor protease inhibition. inhibition, % at 10 µM. AID 588501. multiplex microsphere protease cleavage assay, LF. P15917. 360,000 tested, 0.12% active; note: plate controls were buffer without enzyme for full effect and enzyme alone for no effect
Target sequence (P15917 whole entry, looked up): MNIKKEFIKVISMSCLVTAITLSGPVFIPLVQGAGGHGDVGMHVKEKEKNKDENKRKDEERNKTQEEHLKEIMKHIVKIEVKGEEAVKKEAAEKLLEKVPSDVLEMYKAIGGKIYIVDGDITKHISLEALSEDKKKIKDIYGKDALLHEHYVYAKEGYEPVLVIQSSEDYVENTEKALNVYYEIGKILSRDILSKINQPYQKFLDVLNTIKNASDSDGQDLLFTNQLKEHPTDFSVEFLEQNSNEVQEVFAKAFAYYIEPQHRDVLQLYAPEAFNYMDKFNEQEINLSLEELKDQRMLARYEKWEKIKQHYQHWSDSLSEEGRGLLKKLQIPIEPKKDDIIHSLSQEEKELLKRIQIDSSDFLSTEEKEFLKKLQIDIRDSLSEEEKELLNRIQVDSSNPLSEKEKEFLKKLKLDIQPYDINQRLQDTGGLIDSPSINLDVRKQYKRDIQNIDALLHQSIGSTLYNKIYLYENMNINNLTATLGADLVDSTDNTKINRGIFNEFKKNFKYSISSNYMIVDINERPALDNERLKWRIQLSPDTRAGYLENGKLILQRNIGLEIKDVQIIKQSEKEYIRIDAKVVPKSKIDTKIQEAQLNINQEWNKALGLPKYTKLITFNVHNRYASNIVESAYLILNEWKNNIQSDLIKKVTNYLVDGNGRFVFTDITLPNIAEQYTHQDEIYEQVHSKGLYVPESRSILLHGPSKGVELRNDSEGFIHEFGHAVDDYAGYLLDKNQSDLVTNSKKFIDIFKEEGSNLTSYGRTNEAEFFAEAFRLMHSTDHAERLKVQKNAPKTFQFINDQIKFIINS
BoNT-F LC inh – inhibitors of Botulinum neurotoxin F light chain protease. Multiplex microsphere protease cleavage assay, flow cytometry. inhibition, % at 10 µM. 360,000 tested, 0.22% active. AID 588497; in the data active = inhibition above about 35%, passing the limit was not always enough; inconclusive = no clear call, values can overlap the other calls; note: plate controls were buffer without enzyme for full effect and enzyme alone for no effect
MazF activator – activators of E. coli MazEF toxin-antitoxin RNase; 350,000 tested, 0.32% active; P0AE70; activation, % at 20 µM; FAM/BHQ RNA-DNA oligo cleavage fluorescence, 5 h; in the data active = activation above about 50%
BoNT-A LC inh2 – blocks Botulinum neurotoxin A light chain protease. multiplex microsphere protease substrate cleavage, flow cytometry. inhibition, % at 10 µM. 360,000 tested, 0.17% active. AID 588499; note: plate controls were buffer without enzyme for full effect and enzyme alone for no effect
Autofluor counter – counter-screen for toxin protease inhibitors: compound fluorescence | 360,000 tested, 3.1% active | AID 624483 | compound autofluorescence counterscreen, microsphere flow cytometry; hits give high values | fluorescence intensity (concentration not given with the values); in the data active = fluorescence intensity above about 16000; inconclusive = no clear call, values can overlap the other calls
* hit, by the source's call; u = inconclusive; x = no result given; + = active, no number. Cut-off read from the data, not from the text of the source, unless noted: active = inhibition above about 30%; inconclusive = no clear call, values can overlap the other calls; inactive = below that.

SMILES	Anthrax LF inh2	BoNT-F LC inh	MazF activator	BoNT-A LC inh2	Autofluor counter
CCCN1CCN(C(=O)C2CCCN(c3ncnc4c3nc3n4CCCCC3)C2)CC1 (centres undefined)	0	-3	7	0	4311
O=c1oc2ccc3ccccc3c2cc1-c1nc2ccccc2o1	3	-2	329*	1	4400
CCCCNC(=O)c1ccc(S(=O)(=O)c2ccc(Cl)cc2)c(NC(C)=O)c1	2	8	5	6	21746*
Cn1ccnc1C(=O)Cc1ccc([N+](=O)[O-])cc1	x	x	10	x	x
Cc1ccc(N(Cc2cc3cc(C)ccc3[nH]c2=O)C(=O)c2cccs2)cc1	-1	-3	89*	0	2232
COc1cccc(C(=O)CC(C#N)c2ccc(F)cc2)c1 (centres undefined)	-3	-11	-3	3	3225
COc1ccc(NC(=O)CSc2nnc(-c3ccccc3C)n2N)cc1OC	-1	-1	8	u	22260*
O=C(Nc1cccc2ncccc12)c1ccc(-c2ccc(Br)cc2)o1	-20	7	28	6	20512*
Cc1ccc(S(=O)(=O)Nc2ccc(F)cc2)cc1C(=O)N1CCOCC1	-7	1	-9	0	3555
O=C(CN1C(=O)NC2(CCCCCC2)C1=O)c1ccc(F)cc1	u	u	6	u	u
COc1ccc(CN2CCN(c3ccccc3)CC2)c(C)c1C	-1	-6	-9	u	23743*
O=C(Nc1ccccc1)c1cc2ccccc2o1	-1	-7	6	-1	2879
O=C(CCN1C(=O)COc2ccccc21)NCCN1CCOCC1	-4	-1	-9	-1	9031
COc1ccc(S(=O)(=O)N2CCOCC2)cc1NC(=O)c1sccc1C	-4	0	0	-1	4056
Cc1ccc(Cn2c(=O)cc(C(=O)O)c3ccccc32)cc1	2	0	-2	1	10046
Cc1c(Cl)cccc1NC(=O)CC(Cc1ccccc1)C(=O)O (centres undefined)	-3	32	-20	-2	3577
CCn1c(NCc2ccccn2)nc2ccccc21	2	-13	3	-1	3247
COc1cc(/C=C\C(=O)NCc2ccc3[nH]c(C)cc3c2)cc(OC)c1OC	2	11	7	2	5749
O=C1CC(N2CCN(c3ccccc3)CC2)C(=O)N1c1cccc(Cl)c1 (centres undefined)	-1	17	3	-3	3465
CSCCC(C(=O)Nc1c(C)cccc1C)N(Cc1ccccc1)Cc1ccccc1 (centres undefined)	-8	4	x	-1	4008
CC(NC(=O)COC(=O)c1cn(-c2ccccc2)nc1-c1cccs1)c1ccccc1 (centres undefined)	-10	5	-9	7	18189*
CC1CCc2c(sc(NC(=O)C(=O)NCc3ccco3)c2C#N)C1 (centres undefined)	-10	10	-25	u	20783*
Cc1cccc(NC(=O)CSc2nc(=O)n(CCN3CCOCC3)c3c2CCCC3)c1C	0	1	-6	2	u
Clc1ccc(-n2nnnc2-c2ccccc2)cc1	2	-8	8	u	17854*
CCCOc1ccc(/C(O)=C2/C(=O)C(=O)N(c3ccccn3)C2c2ccc(OC)cc2)cc1C (centres undefined)	4	-6	-8	2	3607
SMILES	Anthrax LF inh2	BoNT-F LC inh	MazF activator	BoNT-A LC inh2	Autofluor counter
COCCNC(=O)c1ccc(CS(=O)(=O)c2ccc(C)cc2)o1	-3	-2	2	-1	22139*
O=C(NCC(F)(F)F)Nc1ncccn1	0	-12	6	0	4093
CC(=O)Nc1ccccc1C(=O)OCc1ccc(F)cc1	-9	6	-6	-1	4021
CCOC(=O)Oc1ccc2c(=O)c(Oc3cc(C)cc(C)c3)coc2c1	-1	2	1	u	22166*
COc1ccc(/C=C2/CCOC2=O)cc1	0	-10	1	0	2686
O=C(c1c(F)cccc1F)N1CCCC(c2nc(-c3cccs3)no2)C1 (centres undefined)	-20	-23	9	-3	3680
CCOCCCNC(=O)C1c2ccccc2C(=O)N2CCc3ccccc3C12 (centres undefined)	-2	0	2	1	16166*
Cc1csc(NC(=O)c2sc3nc(-c4cccs4)ccc3c2N)n1	x	x	5	x	x
COc1cc(S(=O)(=O)N2CCN(c3ccccc3F)CC2)ccc1Cl	-3	-3	0	-1	20773*
Cc1ccccc1C(=O)Oc1ccc(Br)cc1C(=S)N1CCCC1	-2	-2	0	u	22492*
CCOC(=O)c1c(C)c(C(=O)N(C)C2CCCCC2)c(C)n1C	-2	4	4	-1	11136
COc1cc(C)ccc1Oc1ccc([N+](=O)[O-])cc1	4	-6	-11	-1	3956
Cc1c(NC(=O)c2c(F)c(F)c(F)c(F)c2F)c(=O)n(-c2ccccc2)n1C	-3	4	8	2	3652
COc1cccc(-c2nc(CS(=O)(=O)CC(=O)NCCCc3ccccc3)c(C)o2)c1	-2	2	-1	0	6143
COc1ccc(C(=O)NNC(=O)CSc2nnc(COc3ccccc3)n2C)cc1	-7	-2	3	0	16210*
O=C1c2ccccc2C(=O)c2c(NCc3cccnc3)cccc21	-9	0	-25	6	8961
COc1ccc(OC)c(-n2c(O)c(C=NCc3ccc4c(c3)OCO4)c(=O)[nH]c2=O)c1	-1	-3	7	-1	16727*
c1ccc(-c2nnc3n2CCCC3)cc1	0	4	8	2	22320*
O=Cc1ccc(-c2ccccc2C(=O)O)o1	3	16	13	4	3091
O=C(c1ccco1)C12CN3CN(CN(C3)C1)C2	-4	2	8	4	21201*
Cc1ccc(S(=O)(=O)N(C)c2nonc2C)cc1	1	-1	9	1	19642*
COc1ccccc1NC(=O)N1CCN(c2cccc(C(F)(F)F)c2)CC1	-1	-3	-13	-1	23145*
CCOC(=O)c1ccc(NC(=O)CN2C(=O)CSC2=O)cc1	1	1	5	1	22745*
Cc1ccc(NC(=O)OCC(F)(F)C(F)F)cc1NC(=O)OCC(F)(F)C(F)F	-9	-8	9	u	21692*
COc1ccc(C(=O)COC(=O)CSCc2c(C)noc2C)cc1OC	2	1	-2	2	22438*
C=C1CC[C@@]23CC[C@]4(C)[C@@](OC2=O)([C@@H]3C1)[C@H]1O[C@H]1C1[C@@]2(C)CC[C@H](O)C(C)(C)C2CC[C@]14C (some centres undefined)	0	-4	5	0	5526
O=C(NC(=S)Nc1ccc2c(c1)OCCO2)c1ccccc1	-3	-7	7	u	25451*
COc1ccc(CNC(=O)C2CCN(S(=O)(=O)N3CCCC3)CC2)c(OC)c1	-2	-2	10	1	5133
